Most compounds without a hit are left out; they make up all but 6.5% or so of the library.
Vaccinia Venus: inhibitors of vaccinia virus (Venus reporter); Vaccinia virus Venus reporter expression, fluorescence; 0.46% of 330,000 active; Potency, µM (doses to about 36.5 µM), for inactives: top-dose activity change, negative = inhibition, hits mostly inhibitors; AID 720580; calls by dose curve; tested in A549 cells; further: potency means the concentration at half of the fitted maximal effect; nearly all actives have a fitted effect of over 30% in size
Lassa entry inh: Lassa virus entry inhibition | Potency, µM (titrated, usually from 37.9 µM), inactives show at the highest dose activity change, negative = inhibition, most hits filed as inhibitors | 1.2% of 300,000 active | Lassa virus pseudotype entry inhibition, cell reporter | AID 540256; calls by dose curve; tested in HEK293 cells; further: potency means the concentration at half of the fitted maximal effect; nearly all actives have a fitted effect of over 50% in size
FMDV inh: antivirals against foot and mouth disease virus. 1.2% of 410,000 active. Potency, µM (series often up to 57.9 µM), inactives show top-dose activity change, negative = inhibition, hits mostly inhibitors. FMDV antiviral cell-based qHTS. AID 1159524; calls by dose curve; tested in HEK293T cells; further: read-out not given here; potency means the concentration at half of the fitted maximal effect; nearly all actives have a fitted effect of over 45% in size
MARV entry inh: Marburg virus entry inhibition | Marburg virus pseudotyped entry inhibition, cell reporter | Potency, µM (highest dose often 37.8 µM), for the others: at the top dose activity change, negative = inhibition, most hits filed as inhibitors | 1.8% of 300,000 active; calls by dose curve; tested in HEK293 cells; further: potency means the concentration at half of the fitted maximal effect
VACV mCherry inh: vaccinia inhibition (mCherry reporter). AID 720579. 0.63% of 310,000 active. Potency, µM (titrated, usually from 36.5 µM), for inactives: at the top dose activity change, negative = inhibition, actives largely listed as inhibitors. Vaccinia virus mCherry reporter infection, fluorescence; calls by dose curve; tested in A549 cells; further: potency means the concentration at half of the fitted maximal effect; nearly all actives have a fitted effect of over 35% in size
HCMV antiviral: human cytomegalovirus inhibition | HFF cells, HCMV-luciferase reporter, 72 h; active compounds read low | 4.5% of 410,000 active | activity change, negative = inhibition, % at 57.5 µM | AID 1259415; in the data active means activity change below about -60%; inconclusive means no clear call, values can overlap the other calls; inactive means above about -39%
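Cell-based, HFFs, 1000 cells/well, 16 h 37C; cpds in DMSO + HCMV-luc, MOI 1 PFU/cell; 72 h 37C; OneGlo luminescence after 5 min RT; norm. to buffer vs Salinomycin 10uM.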
An asterisk follows results filed as active; i = inactive; ? = inconclusive; · = no result shown; ! = not active in a repeat; [ ] = dose if it differs, or a comment. On the % scale 0 is the no-effect control and ±100 the full control effect.

SMILES	Vaccinia Venus	Lassa entry inh	FMDV inh	MARV entry inh	VACV mCherry inh	HCMV antiviral
COc1cccc(O)c1CN1CCC(C(=O)Nc2ccc(Oc3cccnc3)cc2)CC1	-17.3%	-26.3%	-10.4%	11.2µM*	i	?
Cc1ccc(-c2csc(N3CCN(CCCn4c(C(F)(F)F)nc5ccccc54)CC3)n2)cc1	-26.2%	·	?	·	-20.8%	?
CCNC(=O)c1c(NC(=O)c2nc(SC)ncc2Cl)sc2c1CCCC2	-12.4%	·	·	·	-12.0%	·
CCOC(=O)C1(CC2CCCCO2)CCN(Cc2cc3ccccc3[nH]2)CC1 (configuration not stated)	?	10µM*	-22.6%	?	2.51µM*	-27.3
Cc1ccc(/C=N/NC(=O)CSc2nnc(-c3ccccc3)n2-c2ccc(Cl)cc2)o1	-9.6%	-9.0%	-13.9%	-1.5%	-3.7%	-83.6*
Nc1ccc(C(=O)N2CCCC2)cc1	·	-1.1%	0.0%	-16.5%	·	16.2
CN(C)c1ccc(N=Nc2ccccc2C(=O)OCC(=O)NCC2CCCCC2)cc1	-28.6%	-12.5%	-11.7%	?	-10.4%	-61.0*
CCCNC(=O)OC[C@H]1O[C@H](CCON=C2C[C@@H](O)[C@@H](O)[C@@H]3[C@H]4C(=O)N(CC)C(=O)[C@@H]4CC[C@H]23)C=C[C@H]1Oc1ccc(OC)cc1	·	·	·	0.3%[14.2 µM]	·	·
Oc1c(Cl)cc(Cl)cc1C=Nc1cc(C(F)(F)F)ccc1N1CCc2ccccc2C1	-18.7%	·	-29.8%	·	i	-100.4*
O=C(OCn1ncc(Br)c(Br)c1=O)c1ccccc1Cl	?	11.2µM*	14.1µM*	10µM*	?	·
CN(CC(O)COc1ccccc1F)C1CCCCC1 (configuration not stated)	-13.3%	4.5%[46.1 µM]	-2.9%	?	-2.0%	10.9
CCC(=O)N1c2ccccc2CC1C(=O)NCCCN1CCN(c2cccc(Cl)c2)CC1 (configuration not stated)	-2.7%	-3.0%[46.1 µM]	0.0%	·	-8.7%	-7.6
CC(NC(=O)Cc1cc(F)cc(F)c1)C(=O)NC(C(=O)OC(C)(C)C)c1ccccc1 (configuration not stated)	·	·	-10.1%	·	·	·
CC(Nc1oc(-c2ccc(COc3ccc(Cl)cc3)o2)nc1C#N)c1ccccc1 (configuration not stated)	-14.7%	-24.8%[46.1 µM]	0.0%	-14.1%[46.1 µM]	-24.6%	-73.9*
Cc1ccc(/C=N/NC(=O)C(C)Oc2cccc3ccccc23)o1 (configuration not stated)	·	·	-20.7%	·	·	-66.3*
O=S(=O)(c1ccc(NC(=S)N/N=C/c2c3ccccc3cc3ccccc23)cc1)N1CCOCC1	?	·	16.4%	·	-9.3%	-94.7*
COc1ccc(CCN(C)Cc2ccc(OC)c(OCc3ccccc3)c2)cc1OC	·	-0.8%	-24.3%	18.3µM*	·	51.0
O=C(Cc1cccs1)Nc1nc(-c2ccc(F)c(F)c2)cs1	-8.1%	?	?	-1.5%[46.1 µM]	?	16.3
COc1ccc(OC[C@@H]2CC3[C@@H](c4ccc(Br)cc4)[C@H](C)CC[C@H]3C(=O)O2)cc1 (some centres not stated)	·	·	·	-5.2%[14.2 µM]	·	·
CCOC(=O)[C@]12Cc3cc(C)ccc3[C@H]1N(C)C(=O)c1cc(OC)ccc12	?	·	39.8µM*	·	?	-109.2*
O=C(c1cccs1)c1no[n+]([O-])c1C(=O)c1cccs1	?	-5.5%	15.8µM*	-14.2%	i	·
COCCNCC(=O)Nc1ccccc1Sc1ccccc1	·	-14.1%	-26.7%	-10.3%	·	15.9
O=C(NC1CC1)C1=C[C@@H](C2CC2)C[C@@H](OCCCCO)O1	5.1%	·	-7.4%	·	-12.5%	-9.4
CC(C)[C@@H]1CC[C@@H](C)C[C@H]1OC(=O)C[n+]1cc(-c2ccc(Cl)cc2)n2c1CCCCC2	-24.2%	?	?	?	i	-96.7*
c1ccc2oc(-c3csc(NCC4CCCO4)n3)cc2c1 (configuration not stated)	-14.9%	?	-22.6%	?	i	6.9
SMILES	Vaccinia Venus	Lassa entry inh	FMDV inh	MARV entry inh	VACV mCherry inh	HCMV antiviral
COc1cc(N2CCC(O)CC2)ccc1Nc1nnc(Cl)c(Nc2ccccc2S(C)(=O)=O)n1	?	·	20µM*	·	?	·
CNCc1ccccc1OCC(=O)Nc1ccccc1	·	3.4%	63.0%	12.1%	·	115.3
Cc1ccc(NC(=O)C2CCN(S(=O)(=O)c3c(C)noc3C)CC2)c(C)c1	-2.1%	-11.8%[46.1 µM]	-13.1%	20.8%[46.1 µM]	-6.8%	7.3
COc1ccccc1CCNc1ncnc2sc(C(=O)N3CCCN(C=O)CC3)c(C)c12	-6.3%	·	-26.1%	·	-12.8%	·
O=S(=O)(Nc1cc(Sc2cccc3cccnc23)c(O)c2ccccc12)c1ccccc1	·	18.4µM*	·	?	·	-100.4*
CC(NC(=O)c1cccnc1)c1nnc2n1CCN(Cc1ccc(-c3ccccc3)cc1)CC2 (configuration not stated)	-1.5%	·	-9.8%	·	-11.2%	·
COc1ccc(C(=O)C2CCCN(Cc3cccn3-c3ccccn3)C2)c(OC)c1 (configuration not stated)	-12.6%	?	?	?	?	-66.7*
Cc1ccc(Cl)c(NC(=O)COC(=O)c2ccccc2C(=O)c2ccc(Cl)c([N+](=O)[O-])c2)c1Cl	?	13µM*	?	4.61µM*	?	-101.6*
Cc1cc(C)c2oc(C(=O)Nc3c(C)n(C)n(-c4ccccc4)c3=O)cc(=O)c2c1	7.3%	15.9%[46.1 µM]	-21.8%	-6.4%[46.1 µM]	2.9%	-1.3
O=C(c1ccc(CNS(=O)(=O)c2ccccc2)cc1)N1CCN(Cc2ccccc2)CC1	-25.4%	?	?	?	-3.2%	-75.6*
O=C(Nc1ccc(N2CCOCC2)cc1)c1cnsn1	-8.2%	·	28.2µM*	4.1%	-14.4%	-73.4*
CC(=O)Nc1cccc(NC(=O)CSc2cn(CC(=O)N(C(C)C)C(C)C)c3ccccc23)c1	0.3%	?	0.5%	·	-5.3%	-11.5
COc1ccc2c(c1)C(=O)/C(=C/C=C/c1ccccc1)CC2	·	-2.6%	5.9%	1.0%	·	-38.5
Cc1cc(C)c(-c2csc(NC(=O)/C=C/c3cccs3)n2)c(C)c1	?	?	?	?	?	-100.1*
Cc1c(N)nc([C@H](CC(N)=O)NC[C@H](N)C(N)=O)nc1C(=O)N[C@H](C(=O)N[C@H](C)[C@@H](O)[C@H](C)C(=O)N[C@H](C(=O)NCCc1nc(-c2nc(C(=O)NCCCCN=C(N)N)cs2)cs1)[C@@H](C)O)[C@@H](O[C@@H]1O[C@@H](CO)[C@@H](O)[C@H](O)[C@@H]1O[C@H]1O[C@H](CO)[C@@H](O)[C@H](OC(N)=O)[C@@H]1O)c1cnc[nH]1	-27.1%	·	-3.3%	·	i	·
CCNc1ncc2ncc(=O)n(CCOC)c2n1	·	·	-11.5%	·	·	·
Cc1cc(C)cc(NC(=O)COc2ccc(C(=S)N3CCOCC3)cc2)c1	-8.1%	-0.3%	-24.1%	?	-8.0%	-62.1*
CC(C)NC[C@H](O)COc1ccc(CC(N)=O)cc1	-10.9%	20.4%	-16.5%	0.112µM*!	-4.3%	?
CC(=O)Nc1cc(-c2cccc(C(=O)NCCN(C)C)c2)cn2c(-c3ccccc3)cnc12	?	·	7.3%	·	?	-10.4
COC(=O)CCCCCN1C(=O)NC(c2ccccc2)C(C(=O)OCc2ccccc2)=C1C (configuration not stated)	-12.7%	?	28.2µM*	-29.1%	i	-32.5
Cc1ccc(Cl)cc1N1CCN(C(=O)CN(c2ccccc2)S(=O)(=O)N(C)C)CC1	-18.0%	-26.3%	20µM*	-0.2%[46.1 µM]	-25.1%	-31.7
CC12C=C(/C=C/CCc3ccco3)C(C)(C1)C(CCc1ccco1)CC2=O (configuration not stated)	·	·	·	-5.8%[14.2 µM]	·	·
CCCc1nnc2c(N(C)S(=O)(=O)c3ccc(C)cc3)nc3ccccc3n12	-12.6%	-0.1%	-9.5%	-3.0%	i	-69.4*
Cc1ccc(-n2c(SCC(=O)O)nc3sc4c(c3c2=O)CCCC4)cc1	-14.5%	?	-7.9%	11.8%[46.1 µM]	-12.1%	42.3
